Lassa entry inh: inhibitors of Lassa virus binding or cell entry; Lassa virus pseudotype entry inhibition, cell reporter; Potency, µM (top dose mostly 37.9 µM), without a hit: at the highest dose activity change, negative = inhibition, actives largely listed as inhibitors; hit rate 1.2% among 300,000; AID 540256; calls by dose curve; tested in HEK293 cells; note: potency is the fitted concentration of half-maximal effect; nearly all actives have a fitted effect of over 50% in size
HCMV antiviral: human cytomegalovirus inhibition | HFF cells, HCMV-luciferase reporter, 72 h; stronger effect = lower value | activity change, negative = inhibition, % at 57.5 µM | hit rate 4.5% among 410,000 | AID 1259415; in the data active = activity change below about -60%; inconclusive = no clear call, values can overlap the other calls; inactive = above about -39%
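Luciferase read-out from HCMV-luciferase-infected HFFs (MOI 1 PFU/cell) 72 h post infection at 37C; compounds added after 16 h cell attachment; activity normalized between buffer-only basal and Salinomycin (10uM) inhibitor controls.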
VACV mCherry inh: vaccinia inhibition (mCherry reporter); hit rate 0.63% among 310,000; Vaccinia virus mCherry reporter infection, fluorescence; AID 720579; Potency, µM (series often up to 36.5 µM), for inactives: at the top dose activity change, negative = inhibition, actives largely listed as inhibitors; calls by dose curve; tested in A549 cells; note: potency is the fitted concentration of half-maximal effect; nearly all actives have a fitted effect of over 35% in size
FMDV antiviral: antivirals against foot and mouth disease virus. FMDV antiviral cell-based qHTS. Potency, µM (top dose mostly 57.9 µM), without a hit: top-dose activity change, negative = inhibition, usual class: inhibitors. hit rate 1.2% among 410,000. AID 1159524; calls by dose curve; tested in HEK293T cells; note: read-out not given here; potency is the fitted concentration of half-maximal effect; nearly all actives have a fitted effect of over 45% in size
VACV Venus inh: vaccinia inhibition (Venus reporter) | Vaccinia virus Venus reporter expression, fluorescence | hit rate 0.46% among 330,000 | Potency, µM (top dose mostly 36.5 µM), for the others: top-dose activity change, negative = inhibition, most hits filed as inhibitors; calls by dose curve; tested in A549 cells; note: potency is the fitted concentration of half-maximal effect; nearly all actives have a fitted effect of over 30% in size
Marburg entry inh: blocks Marburg virus binding to or entry into cells; Marburg virus pseudotyped entry inhibition, cell reporter; Potency, µM (highest dose often 37.8 µM), for inactives: at the highest dose activity change, negative = inhibition, actives largely listed as inhibitors; hit rate 1.8% among 300,000; calls by dose curve; tested in HEK293 cells; note: potency is the fitted concentration of half-maximal effect
* = called active by the depositor; i = inactive; ? = inconclusive; / = no result given; [ ] = dose if it differs, or a comment. Most compounds without a hit are left out; they make up all but 6.5% or so of the library. % is set by controls: 0 for no effect and ±100 for the full control effect.

SMILES	Lassa entry inh	HCMV antiviral	VACV mCherry inh	FMDV antiviral	VACV Venus inh	Marburg entry inh
Cc1nc(N2CCN(Cc3ccc4c(c3)OCO4)CC2)c2cc(-c3ccccc3)sc2n1	-10%[46.1 µM]	-3	?	-12%	-17%	7.9µM*
CN(Cc1ccccc1)C1=CC(=[N+]2CCCCC2)CC(C)(C)C1	/	-77*	i[7.34 µM]	?	-21%[7.34 µM]	/
COc1ccc(CNC(=O)c2cc3sccc3n2Cc2ccc(C)cc2)cc1	-3%[46.1 µM]	55	-3%	45%	-4%	-30%[46.1 µM]
CCn1c(=NC(=O)CS(=O)(=O)c2ccc(C)cc2)sc2cccc(OC)c21	?	-62*	-31%	?	-23%	?
COc1cc(/C=C/c2nc3ccccc3c(=O)n2-c2ccccc2O)ccc1O	?	-83*	?	-24%	20%	?
CN(C)S(=O)(=O)c1cccc(C(=O)NCC2CCCCC2)c1	-19%	-78*	-4%	22%	-6%	8%[46.1 µM]
CCN1C(=O)c2ccccc2S(=O)c2ccc(C(=O)N3CCN(c4cccc(C)c4)C(C)C3)cc21 (centres undefined)	?	-27	-26%	?	-16%	-5%[46.1 µM]
CCc1ccc(OCCCn2c(CCNC(=O)C3CCCCC3)nc3ccccc32)cc1	/	/	9%	/	-14%	/
C[C@H]1O[C@@H](O[C@H]2[C@@H](O)C[C@H](O[C@H]3[C@@H](O)C[C@H](O[C@H]4CC[C@@]5(C)[C@H](CC[C@@H]6[C@@H]5C[C@@H](O)[C@]5(C)[C@@H](C7=CC(=O)OC7)CC[C@]65O)C4)O[C@@H]3C)O[C@@H]2C)C[C@H](O)[C@@H]1O	0.15µM*	-100*	?	?	0.28µM*	0.13µM*
CCOc1ccc(C(C)NC(=S)NC2CCCCC2)cc1 (centres undefined)	/	?	/	-9%	/	/
COc1cccc(-c2nccc(NCc3ccccc3)n2)c1	/	/	/	-19%	/	/
COc1ccc(N(C(=O)CCl)C(C(=O)NCCc2ccccc2)c2cccs2)cc1Cl (centres undefined)	26µM*	-103*	?	20µM*	10µM*	?
O=C(NCCc1ccccc1)C1CCN(S(=O)(=O)c2ccccc2)CC1	-9%	-104*	/	3%	/	?
O=C(CCC(=O)N1CCOc2ccc(Cl)cc21)NCCCN1CCN(c2ccccc2F)CC1	/	-24	?	?	-11%	/
C=CCn1c(Sc2ncc([N+](=O)[O-])s2)n[nH]c1=O	?	-97*	-14%	?	0%	?
COC(=O)CCn1nnc(-c2ccc(C(C)C)cc2)n1	?	-62*	/	?	/	?
COc1ccc(Nc2cc3[nH]c(-c4cccc(C(F)(F)F)c4)cc3cn2)cc1	/	-26	/	/	/	/
O=C(Cc1ccccc1)NCC(=O)OCC(=O)c1cccc2ccccc12	/	/	-20%	/	-7%	/
NC(=S)NN=Cc1nccc2c(N)cccc12	/	-39	?	38%	?	/
O=C1CN(S(=O)(=O)Cc2ccccc2)C[C@H]2[C@H](c3ccc(Br)cc3)[C@H](CO)N12	/	-1	/	/	/	/
Cc1cc2c(c(=O)o1)[C@H]1O[C@](c3ccsc3)(Cc3ccccc31)O2	/	/	/	/	/	10%[14.2 µM]
CCn1c(-c2cccc(OC)c2)nc2cc(NC(C)=O)cc(C(=O)N3CCC[C@H]3C(=O)OC)c21	/	/	-8%	-6%	0%	/
COc1cc2c(cc1OC)C(C)N(C(=O)c1cc3c(C)cc(C)cc3[nH]1)CC2 (centres undefined)	?	-30	i	-18%	-11%	3.2µM*
Nc1c(Cl)cc(/C=C2\C=Cc3ccccc32)cc1Cl	/	/	33%	/	-11%	/
Cc1ccccc1NC(=O)c1ccc(Nc2c([N+](=O)[O-])cc([N+](=O)[O-])c3ccccc23)cc1	?	-92*	?	?	-25%	?
SMILES	Lassa entry inh	HCMV antiviral	VACV mCherry inh	FMDV antiviral	VACV Venus inh	Marburg entry inh
CC(C)(C)c1csc(NC(=O)CSc2nc3ccccc3c(=O)[nH]2)n1	9%	-107*	/	-25%	/	-5%
Oc1c(CN2CCOCC2)cc(CN2CCOCC2)c(O)c1O	9%[46.1 µM]	-8	-2%	-3%	8%	0%[46.1 µM]
C=CCNC(=O)c1c[nH]c2ccc(S(=O)(=O)N(C)c3ccc(OCC)cc3)cc2c1=O	/	-67*	/	0%	/	/
O=C(c1cc(S(=O)(=O)N2CCCC2)c[nH]1)N1CCN(c2cccc(Cl)c2)CC1	3%[46.1 µM]	-102*	?	21%	?	/
COC(=O)C/C=C/[C@@H](C)[C@@H](Cc1ccccc1Br)OC	/	/	/	/	/	-4%[14.2 µM]
Cc1cccc(Nc2nc(NCc3ccco3)nc(N3CCOCC3)n2)c1	?	82	/	-22%	/	2.3µM*
COc1ccc(Cl)cc1NC(=O)C1CCCN(c2ncnc3onc(C)c23)C1 (centres undefined)	-16%[46.1 µM]	-77*	-22%	?	-11%	/
COc1cccc2c3c(c(C)nc12)CCN3c1ccccc1	-26%	-78*	-6%	-23%	-10%	?

Screening data (PubChem)
